Test results taken from PubChem BioAssay.
Activity calls are given as the source filed them.

Key:
Albumin (Bos taurus) = Albumin (Bos taurus) (UniProt P02769); assay: bovine serum albumin binders on microarray, profiling panel, artefact control for SMM control protein annotation, biochemical, small-molecule microarray, Alexa647 label, 635/667 nm fluorescence (AID 1118); conditions: BSA-A647 binding, fluorescence 635 nm, higher = more signal;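 further: score merges 667 nm emission intensity and signal-to-noise per printed compound spot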
[1] = small-molecule microarray binders of probe aXIP, primary screen, biochemical, NeuroSMM set, 635/667 nm fluorescence (AID 1119); conditions: higher = more signal, called active from +8 up or from −8 down;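 further: probe is the protein aXip251-270 applied at 1 µg/mL to compound-printed slides; binding of probe to printed compounds measured as 667 nm fluorescence plus signal to noise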
[2] = small-molecule binders of probe aNOTCH3, primary screen, biochemical, small-molecule microarray, 635/667 nm fluorescence (AID 1120); conditions: higher = more signal;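 further: probe is a biotin-tagged antibody raised against NOTCH3 rather than NOTCH3 protein; score merges spot fluorescence near 667 nm with spot signal to noise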
[3] = small-molecule binders of probe aNOTCH2, primary screen, biochemical, small-molecule microarray, 635/667 nm fluorescence (AID 1121); conditions: higher = more signal;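 further: score merges feature fluorescence read at 667 nm with its signal to noise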
[4] = molecular target: Carbonic anhydrase 2 (Homo sapiens) (UniProt P00918); assay: CAII small-molecule binders, profiling panel, biochemical, small-molecule microarray, Alexa647-labelled CAII (AID 1122); conditions: CAII-A647 binding fluorescence, higher = more signal
[5] = COS7 lysate on small-molecule microarray, probe aHis, 635 nm (AID 1123); conditions: COS7 cell lysate, fluorescence, higher = more signal;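 further: z-score combines 667nm fluorescence intensity with signal-to-noise per printed compound spot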
[6] = compound binding in COS7 lysate, probe aLAP1, primary screen, cell lysate, small-molecule microarray (AID 1124); conditions: probe aLAP1, fluorescence, higher = more signal;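 further: lysate comes from COS7 cells expressing LAP1 and is applied at 0.3 µg/mL; score merges spot fluorescence near 667 nm with signal-to-noise over triplicate slides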
Sam68 (KHDRBS1) = assay: Sam68 small-molecule binders, primary screen, biochemical, small-molecule microarray, 635 nm fluorescence (AID 1125); conditions: small-molecule microarray binding, higher = more signal;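 further: score merges 667 nm channel intensity with signal to noise over triplicate slides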
[7] = system: Chordin-like protein 2 (CHRDL2); assay: CHRDL2 small-molecule binders, primary screen, biochemical, small-molecule microarray, 635 nm fluorescence (AID 1126); conditions: small-molecule microarray binding, fluorescence 635 nm; higher = more signal;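 further: printed compound slides probed with Chrdl2 protein at 4 µg/mL for 1 h at 4 C; score merges 667 nm emission intensity with signal to noise over three replicate slides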
[8] = molecular target: Concanavalin-A (Canavalia ensiformis) (UniProt P02866); assay: ConA small-molecule binders, primary screen, artefact control for SMM control protein annotation, biochemical, small-molecule microarray, Alexa647 label, 635 nm (AID 1127); conditions: ConA-A647 binding fluorescence, higher = more signal;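 further: z combines 667 nm emission intensity with signal-to-noise across three replicate slides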
[9] = anti-His antibody binders, primary screen, artefact control for SMM control protein annotation, biochemical, small-molecule microarray, 635 nm fluorescence (AID 1128); conditions: anti-His Alexa647 antibody binding, higher = more signal;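 further: score merges feature fluorescence with signal-to-noise for each printed compound spot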
[10] = system: Human papillomavirus type 1a E7 protein (residues 1-88); assay: HPV1a E7 small-molecule binders, primary screen, biochemical, small-molecule microarray, residues 1-88, 635 nm (AID 1129); conditions: small-molecule microarray binding, fluorescence 635 nm; higher = more signal
[11] = molecular target: Focal adhesion kinase 1 (Homo sapiens) (UniProt Q05397); assay: small-molecule microarray binders of FAK, primary screen, biochemical, 635/667 nm fluorescence, BSA, DTT (AID 1130); conditions: PTK2 binding, 635 nm fluorescence, higher = more signal;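 further: composite of spot emission at 667 nm and signal to noise over triplicate slides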
[12] = system: Fibrinogen (Alexa647-labelled); assay: fibrinogen binders on compound microarrays, profiling panel, artefact control for SMM control-protein annotation, biochemical, small-molecule microarray, 635/667 nm fluorescence (AID 1131); conditions: fibrinogen-A647 binding fluorescence, higher = more signal;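 further: z-score merges 667 nm fluorescence with per-spot signal-to-noise over triplicate slides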
[13] = molecular target: Follistatin (Homo sapiens) (UniProt P19883); assay: follistatin binders on small-molecule microarrays, primary screen, biochemical, small-molecule microarray, 635/667 nm fluorescence (AID 1132); conditions: FST binding, 635 nm fluorescence, higher = more signal
[14] = molecular target: Fibroblast growth factor 2 (Homo sapiens) (UniProt P09038); assay: FGF2 binders on small-molecule microarrays, primary screen, biochemical, small-molecule microarray, 635/667 nm fluorescence (AID 1133); conditions: small-molecule microarray binding, FGF2, fluorescence 635/667; higher = more signal
[15] = mitochondrial membrane potential change in A549 cells, profiling panel, cell-based, JC-1 fluorescence, basal, 24 h, 100 nL (AID 1138); conditions: higher = more signal;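 further: A549 lung adenocarcinoma cells under basal conditions with no added stimulus; test concentration not given here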
Lefty1 = Lefty1 binders on small-molecule microarrays, primary screen, biochemical, small-molecule microarray, 635/667 nm fluorescence (AID 1139); conditions: small-molecule microarray binding, fluorescence 635/667; higher = more signal
[16] = system: wheat germ agglutinin (Triticum aestivum), Alexa647-labelled; assay: wheat germ agglutinin binders on compound microarrays, profiling panel, artefact control for SMM control-protein annotation, biochemical, small-molecule microarray, 635/667 nm fluorescence (AID 1140); conditions: WGA-A647 binding, 635 nm fluorescence, higher = more signal;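 further: score merges 667 nm feature emission with signal to noise over triplicate slides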
[17] = molecular target: Luciferin 4-monooxygenase (Photinus pyralis) (UniProt P08659); assay: firefly luciferase enzyme inhibitors, primary screen, biochemical, luminescence, purified enzyme, 2006 set (AID 1141); conditions: SteadyGlo luminescence, 30 min, higher = more signal, called active from +8 up or from −8 down;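 further: cell-free assay with purified firefly luciferase at 100 ng per well in PBS; test concentration not given here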
Sequence of Luciferin 4-monooxygenase (Photinus pyralis) (P08659 whole entry, looked up): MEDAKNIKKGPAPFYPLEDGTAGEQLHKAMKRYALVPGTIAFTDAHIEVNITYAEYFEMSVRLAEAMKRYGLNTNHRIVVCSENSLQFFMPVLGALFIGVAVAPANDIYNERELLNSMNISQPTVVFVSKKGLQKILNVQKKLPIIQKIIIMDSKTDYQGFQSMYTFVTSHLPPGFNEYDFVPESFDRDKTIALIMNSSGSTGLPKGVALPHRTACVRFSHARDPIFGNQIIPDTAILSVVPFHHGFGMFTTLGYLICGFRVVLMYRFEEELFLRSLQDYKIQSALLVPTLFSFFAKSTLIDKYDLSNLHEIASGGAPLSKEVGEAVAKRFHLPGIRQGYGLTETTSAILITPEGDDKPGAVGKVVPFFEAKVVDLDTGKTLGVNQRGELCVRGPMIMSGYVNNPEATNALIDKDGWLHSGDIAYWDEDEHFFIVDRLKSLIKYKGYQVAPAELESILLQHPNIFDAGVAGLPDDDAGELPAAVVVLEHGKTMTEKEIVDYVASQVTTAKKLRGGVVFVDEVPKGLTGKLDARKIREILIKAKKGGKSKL

Sequence of Albumin (Bos taurus) (P02769 whole entry, looked up): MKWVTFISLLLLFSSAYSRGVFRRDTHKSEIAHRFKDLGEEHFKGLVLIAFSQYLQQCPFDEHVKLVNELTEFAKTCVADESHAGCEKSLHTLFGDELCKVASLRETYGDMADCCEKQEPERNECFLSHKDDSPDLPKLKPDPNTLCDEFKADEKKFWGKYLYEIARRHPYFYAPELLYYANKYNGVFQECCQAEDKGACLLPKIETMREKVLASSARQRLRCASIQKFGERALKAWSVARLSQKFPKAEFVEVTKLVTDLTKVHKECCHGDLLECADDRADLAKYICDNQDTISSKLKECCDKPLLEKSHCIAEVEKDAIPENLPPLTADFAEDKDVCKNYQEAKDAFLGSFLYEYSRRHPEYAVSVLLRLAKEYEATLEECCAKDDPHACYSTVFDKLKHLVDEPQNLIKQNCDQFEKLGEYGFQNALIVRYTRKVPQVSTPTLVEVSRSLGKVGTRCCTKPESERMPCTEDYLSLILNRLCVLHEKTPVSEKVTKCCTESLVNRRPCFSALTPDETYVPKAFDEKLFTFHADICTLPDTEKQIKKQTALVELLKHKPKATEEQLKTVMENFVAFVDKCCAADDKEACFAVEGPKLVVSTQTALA
Sequence of Fibroblast growth factor 2 (Homo sapiens) (P09038 whole entry, looked up): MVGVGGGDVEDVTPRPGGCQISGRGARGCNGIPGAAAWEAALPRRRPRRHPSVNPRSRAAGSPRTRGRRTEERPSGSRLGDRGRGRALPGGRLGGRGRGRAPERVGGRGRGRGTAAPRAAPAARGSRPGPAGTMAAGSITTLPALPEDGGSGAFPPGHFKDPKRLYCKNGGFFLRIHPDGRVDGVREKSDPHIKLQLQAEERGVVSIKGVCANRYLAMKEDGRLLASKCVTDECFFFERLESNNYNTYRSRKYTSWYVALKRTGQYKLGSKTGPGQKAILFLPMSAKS
Sequence of Concanavalin-A (Canavalia ensiformis) (P02866 whole entry, looked up): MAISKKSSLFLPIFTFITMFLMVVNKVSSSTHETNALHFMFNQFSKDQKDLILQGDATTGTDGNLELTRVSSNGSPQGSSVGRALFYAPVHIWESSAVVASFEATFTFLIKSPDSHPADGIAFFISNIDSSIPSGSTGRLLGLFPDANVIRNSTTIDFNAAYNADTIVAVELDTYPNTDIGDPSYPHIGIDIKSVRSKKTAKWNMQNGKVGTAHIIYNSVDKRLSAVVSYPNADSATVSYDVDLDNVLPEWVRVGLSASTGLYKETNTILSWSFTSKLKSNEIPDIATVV
Sequence of Focal adhesion kinase 1 (Homo sapiens) (Q05397 whole entry, looked up): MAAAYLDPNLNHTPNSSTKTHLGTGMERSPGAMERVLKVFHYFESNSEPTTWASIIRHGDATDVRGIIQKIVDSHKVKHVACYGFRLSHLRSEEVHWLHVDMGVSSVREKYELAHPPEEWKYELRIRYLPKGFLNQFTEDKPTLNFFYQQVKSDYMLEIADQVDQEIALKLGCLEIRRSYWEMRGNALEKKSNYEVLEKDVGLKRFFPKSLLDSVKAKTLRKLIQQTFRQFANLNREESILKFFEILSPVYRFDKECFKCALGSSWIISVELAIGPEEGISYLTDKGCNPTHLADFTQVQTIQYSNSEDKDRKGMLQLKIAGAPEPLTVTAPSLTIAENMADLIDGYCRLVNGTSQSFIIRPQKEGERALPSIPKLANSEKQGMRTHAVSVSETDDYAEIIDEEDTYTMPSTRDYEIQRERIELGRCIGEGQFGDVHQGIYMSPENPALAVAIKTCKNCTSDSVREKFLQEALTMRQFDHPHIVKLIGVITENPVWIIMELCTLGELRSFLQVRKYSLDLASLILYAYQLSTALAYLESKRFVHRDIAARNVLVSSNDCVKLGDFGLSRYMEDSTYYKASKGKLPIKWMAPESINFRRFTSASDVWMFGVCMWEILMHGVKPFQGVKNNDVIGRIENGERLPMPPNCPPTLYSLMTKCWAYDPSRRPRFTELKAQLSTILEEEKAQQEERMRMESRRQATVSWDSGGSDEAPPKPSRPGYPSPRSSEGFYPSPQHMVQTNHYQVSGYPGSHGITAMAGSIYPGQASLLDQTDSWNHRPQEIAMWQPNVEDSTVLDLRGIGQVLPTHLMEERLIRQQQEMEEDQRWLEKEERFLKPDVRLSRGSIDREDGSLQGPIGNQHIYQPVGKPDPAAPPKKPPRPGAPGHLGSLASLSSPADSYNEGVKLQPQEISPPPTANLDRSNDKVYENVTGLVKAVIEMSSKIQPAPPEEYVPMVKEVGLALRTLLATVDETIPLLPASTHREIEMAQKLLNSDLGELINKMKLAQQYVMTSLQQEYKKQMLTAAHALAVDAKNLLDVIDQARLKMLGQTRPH
Sequence of Follistatin (Homo sapiens) (P19883 whole entry, looked up): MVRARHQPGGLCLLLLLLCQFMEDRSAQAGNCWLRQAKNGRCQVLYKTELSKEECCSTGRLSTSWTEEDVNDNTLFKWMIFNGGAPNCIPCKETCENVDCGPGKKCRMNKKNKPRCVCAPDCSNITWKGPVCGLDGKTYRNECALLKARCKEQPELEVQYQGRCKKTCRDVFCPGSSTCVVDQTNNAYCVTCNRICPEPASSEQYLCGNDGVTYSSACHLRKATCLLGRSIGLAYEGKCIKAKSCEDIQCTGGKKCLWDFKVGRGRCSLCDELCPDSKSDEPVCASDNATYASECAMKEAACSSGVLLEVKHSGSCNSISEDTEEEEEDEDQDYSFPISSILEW

SMILES | composite z-score (Albumin (Bos taurus)) | composite Z-score [1] | composite z-score [2] | composite z-score [3] | composite z-score [4] | composite z-score [5] | composite z-score [6] | composite z-score (Sam68 (KHDRBS1)) | composite z-score [7] | composite z-score [8] | composite z-score [9] | composite z-score [10] | composite z-score [11] | composite z-score [12] | composite z-score [13] | composite z-score [14] | z-score [15] | composite z-score (Lefty1) | composite z-score [16] | z-score [17]
[N-]=[N+]=Nc1ccccc1[C@@H]1OC(c2ccc(OCCCO)cc2)=N[C@]1(Cc1ccccc1)C(=O)O | 0.893 | 0.008 (inactive) | 0.136 | -0.0068 | 0.62 | 1.23 | -0.25 | 1.3 | 0.155 | 0.665 | 1.87 | 1.21 | 0.854 | 0.803 | 1.31 | 0.32 | 0.506 | -0.028 | 1.09 | -9.46 (active)
CCCCC(CC)C(O)C1C=CC2C(=O)N(c3ccccc3)C(=O)C2N1Nc1ccccc1F (stereo not given) | 0.468 | -0.243 (inactive) | 0.225 | -0.153 | 0.749 | 2.75 | 0.51 | 1.12 | -0.904 | 0.0845 | 2.22 | 1.2 | 0.1 | -0.209 | 0.729 | -0.315 | -1.04 | 0.276 | 0.357 | 1.61 (inactive)
COCCOC(=O)N1C(=O)[C@@]2(c3cc(C#CC4(O)CCCCCC4)ccc31)[C@H](C(=O)N1CCc3cc(OC)c(OC)cc3C1)[C@H]1C(=O)O[C@H](c3ccccc3)[C@H](c3ccccc3)N1[C@@H]2c1ccc(OCCO)cc1 | 0.121 | 0.28 (inactive) | -0.021 | -0.0617 | 0.515 | 0.535 | 0.272 | 1.31 | 0.666 | 1.12 | 0.244 | 0.867 | 1.06 | 0.682 | 1.29 | 1.32 | -1.11 | 1.23 | 0.475 | -1.07 (inactive)
CCOC(=O)C[C@H]1[C@H](OC(=O)c2ccc(C(=O)c3ccccc3)cc2)[C@@H](NC(=O)c2ccc3ccccc3n2)c2cc(OCCCO)ccc2N1C(=O)Cc1ccc(OC)cc1 | 0.567 | -0.201 (inactive) | 0.0779 | -0.153 | -0.175 | 0.759 | -0.263 | 0.627 | -0.384 | 0.93 | -0.249 | 0.656 | 0.0555 | 0.692 | 0.259 | 0.52 | -0.44 | 0.208 | 0.207 | 0.541 (inactive)
C=C(/C(=C/C[C@H](OC(=O)c1ccncc1)c1ccc(CO)o1)c1cnc2ccccc2c1)C(C)C | 0.702 | -0.55 (inactive) | 0.169 | -0.0216 | 0.902 | 0.75 | -0.159 | 1.12 | 0.684 | 1.11 | 1.29 | 1.19 | 0.0621 | 0.866 | 1.31 | 1.18 | 0.909 | 1.34 | 1.08 | -2.9 (inactive)
